Compound activity as filed in PubChem.
In the library only some 1.6% were active in any assay of this set; here they are far more common.
KCNQ2 enhance: potentiators of rat KCNQ2 potassium channel; O88943; CHO-K1 KCNQ2, FluxOR thallium flux fluorescence; active compounds read high; B-score at 10 µM; actives 0.54% (n = 310,000);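 active means fluorescence ratio B-score at least 3 SD of library B-scores, with initial fluorescence B-score within 3 of them, cut at about 5.3 in these data; same plate scores as AID 2156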;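 further: B-score of peak minus minimum over baseline fluorescence ratio after K+ and Tl+ stimulus; positive B-score means potentiation of KCNQ2 with more thallium influx and brighter signal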
Target sequence (O88943 whole entry, looked up): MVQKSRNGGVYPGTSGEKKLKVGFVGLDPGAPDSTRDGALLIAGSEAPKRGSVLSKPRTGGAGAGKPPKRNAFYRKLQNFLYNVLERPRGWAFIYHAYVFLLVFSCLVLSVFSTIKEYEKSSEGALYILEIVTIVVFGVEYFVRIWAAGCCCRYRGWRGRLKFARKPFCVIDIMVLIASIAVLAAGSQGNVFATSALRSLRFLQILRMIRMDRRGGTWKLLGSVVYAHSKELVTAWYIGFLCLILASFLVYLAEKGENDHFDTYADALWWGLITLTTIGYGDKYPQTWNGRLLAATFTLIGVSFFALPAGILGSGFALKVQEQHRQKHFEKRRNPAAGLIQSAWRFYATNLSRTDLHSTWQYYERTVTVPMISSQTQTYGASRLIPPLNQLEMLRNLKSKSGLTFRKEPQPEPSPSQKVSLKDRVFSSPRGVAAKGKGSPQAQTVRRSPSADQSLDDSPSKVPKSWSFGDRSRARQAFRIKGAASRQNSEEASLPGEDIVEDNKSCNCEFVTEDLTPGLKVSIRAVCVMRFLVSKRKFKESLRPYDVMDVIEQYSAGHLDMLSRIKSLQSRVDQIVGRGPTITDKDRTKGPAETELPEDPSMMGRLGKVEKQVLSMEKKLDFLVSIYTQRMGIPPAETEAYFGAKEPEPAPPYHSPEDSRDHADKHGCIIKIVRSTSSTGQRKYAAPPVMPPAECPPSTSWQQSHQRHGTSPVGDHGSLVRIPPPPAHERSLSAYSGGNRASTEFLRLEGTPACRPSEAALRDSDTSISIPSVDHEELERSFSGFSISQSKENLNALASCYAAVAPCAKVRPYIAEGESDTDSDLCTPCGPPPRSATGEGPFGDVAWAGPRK
KCNQ2 block: blocks the rat KCNQ2 potassium channel; O88943; B-score at 10 µM; AID 2156; actives 1.1% (n = 310,000); CHO-K1 KCNQ2, FluxOR thallium flux, 20 min; active compounds read low;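 active means fluorescence ratio B-score at most minus 3 library SDs, with starting brightness B-score within 2 library SDs, cut at about -5.5 in these data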
Active calls of the source: *.

Cn1nc(-c2ccc(N3CCCCC3)c(NC(=O)c3ccco3)c2)c2ccccc2c1=O was read as KCNQ2 enhance -5.6 and KCNQ2 block -5.6*.
`CC1C/C(=N/Nc2nc3ccccc3[nH]2)CC(C)(C)C1` (stereo not drawn) gave KCNQ2 enhance 1.1 and KCNQ2 block inactive.
`CCc1nc(N2CCN(Cc3ccc4c(c3)OCO4)CC2)c2oc3ccccc3c2n1` gave KCNQ2 enhance -6.5 and KCNQ2 block -6.5*.
Screening O=C(Nc1cccnc1)c1cc(-c2ccc(Br)cc2)nc2ccccc12 returned KCNQ2 enhance -6.3 and KCNQ2 block -6.3*.
For CN(C)CCn1c(=N)n(CC(O)c2ccc(Cl)c(Cl)c2)c2ccccc21 (stereo not drawn) the results were KCNQ2 enhance 1.2 and KCNQ2 block inactive.
Screening O=C(O)CN1C(=O)/C(=C/c2ccccc2Br)Oc2ccccc21 returned KCNQ2 block inactive.
CC1C(=O)C(C)C(c2ccc3c(c2)OCO3)NC1c1ccc2c(c1)OCO2 (stereo not drawn) was read as KCNQ2 block inactive.
`Cc1nc(SCC(=O)NCc2ccco2)c2c(C)c(C)sc2n1` gave KCNQ2 block inactive.
For COc1ccc(CNCC(=O)Nc2cc(OC)cc(OC)c2)cc1 the results were KCNQ2 enhance 1.6 and KCNQ2 block inactive.
COc1cc2c(cc1NC(=O)CSc1nnc(Cc3cccs3)n1Cc1ccco1)oc1ccccc12 was read as KCNQ2 block inactive.
`COCCNC(=S)N(CCc1c(C)[nH]c2ccccc12)Cc1cccnc1` gave KCNQ2 enhance 2.3 and KCNQ2 block inactive.
OC(COCc1ccccc1)CN1CCc2ccccc2C1 (stereo not drawn) was read as KCNQ2 enhance 0.04 and KCNQ2 block inactive.
Screening O=C(c1ccc(Cl)cc1)c1oc2ccccc2c1CS(=O)c1ccccc1 (stereo not drawn) returned KCNQ2 enhance -5.7 and KCNQ2 block -5.7*.
COc1cc(C2=NOC(C(=O)N3CCCCCC3)C2)cc(OC)c1OC (stereo not drawn) was read as KCNQ2 enhance -6.6 and KCNQ2 block -6.6*.
Screening CCn1c(=O)n(CC)c2cc(N3CCCC3)c(NC(=O)c3cccc(C)c3)cc21 returned KCNQ2 block inactive.
Screening CCOC(=O)C1=C(C)NC(=S)NC1c1ccc(-c2ccc(Cl)cc2)o1 (stereo not drawn) returned KCNQ2 enhance 7.8* and KCNQ2 block inactive.
O=C(NNC(=O)c1cc(-c2ccccc2)nc2ccccc12)Nc1cccc(Cl)c1 was read as KCNQ2 enhance -6.3 and KCNQ2 block -6.3*.
Cc1ccc(C)c(OCC(=O)N/N=C/c2c(C)nn(-c3ccccc3)c2Cl)c1 was read as KCNQ2 enhance -7.4 and KCNQ2 block -7.4*.
For COc1ccc(C2Nc3ccccc3C(=O)N2Cc2ccco2)cc1COc1ccc([N+](=O)[O-])cc1 (stereo not drawn) the results were KCNQ2 enhance -6.8 and KCNQ2 block -6.8*.
Screening O=C(Nc1cc(S(=O)(=O)N2CCCCC2)ccc1Oc1ccccc1)C1=COCCO1 returned KCNQ2 block inactive.
Screening CC(=O)c1ccc(S(=O)(=O)N2CCCc3ccccc32)cc1 returned KCNQ2 block inactive.
For Cc1c(Cl)cccc1NCC(=O)Nc1ccc(Cl)cc1F the results were KCNQ2 enhance -6.8 and KCNQ2 block -6.8*.
For O=C(Nc1nc(-c2ccc(-c3ccccc3)cc2)cs1)c1cc([N+](=O)[O-])ccc1N1CCOCC1 the results were KCNQ2 enhance 0.52 and KCNQ2 block inactive.
O=C(NCC1(c2ccccc2)CCCC1)C1(c2ccccc2)CCCC1 was read as KCNQ2 enhance -7 and KCNQ2 block -7*.
Screening Cc1ccc(NC(=O)NC2CCCc3ccccc32)cc1 (stereo not drawn) returned KCNQ2 enhance -5.8 and KCNQ2 block -5.8*.
For CCCc1ccc(S(=O)(=O)N/N=C(/C)c2ccc3c(c2)OCO3)cc1 the results were KCNQ2 enhance 1 and KCNQ2 block inactive.
COc1ccc(-c2cc3nc4c(c(N5CCC6(CC5)OCCO6)n3n2)CCC4)cc1 was read as KCNQ2 block inactive.
`COc1ccc(N(C)S(=O)(=O)c2cccc(C(=O)N3CCN(S(=O)(=O)c4ccc(C)cc4)CC3)c2)cc1` gave KCNQ2 enhance 0.73 and KCNQ2 block inactive.
`CCOC(=O)c1ccc(NC(=S)NC(=O)c2cncc(Br)c2)cc1` gave KCNQ2 block inactive.
For COc1ccccc1NC(=O)/C(=C/c1cccc([N+](=O)[O-])c1)c1ccccc1 the results were KCNQ2 enhance -6 and KCNQ2 block -6*.
For COc1ccc(-c2csc(NC(=S)NC(=O)c3ccco3)n2)cc1 the results were KCNQ2 enhance 5.1 and KCNQ2 block inactive.
`CCN(CC)C(=O)/C(=C\c1ccc2c(c1)OCO2)NC(=O)c1ccc(Br)cc1` gave KCNQ2 enhance -6.5 and KCNQ2 block -6.5*.
`CCOC(=O)Cn1c2c(c(=N)c3ccccc31)CCC2` gave KCNQ2 enhance 0.87 and KCNQ2 block inactive.
For Cc1ccc(NS(=O)(=O)c2ccc(-c3cnc(C4CC4)o3)cc2)c(C)c1 the results were KCNQ2 enhance -5.7 and KCNQ2 block -5.7*.
Screening S=C(NCc1ccc(Cl)cc1)NCc1ccccn1 returned KCNQ2 block inactive.
For NNC(=O)c1c[nH]c2ccc(OCc3ccccc3)cc12 the results were KCNQ2 enhance 1.2 and KCNQ2 block inactive.
Clc1ccc(-c2csc3ncnc(Cl)c23)cc1 was read as KCNQ2 enhance 0.92 and KCNQ2 block inactive.
`N=c1c2c(-c3ccccc3)c(-c3ccccc3)oc2ncn1CCN1CCOCC1` gave KCNQ2 block inactive.
COc1cccc(OCc2cc(C(=O)NCC3CCCCC3)no2)c1 was read as KCNQ2 block inactive.
For Oc1ccc(-c2nccc(-c3ccccn3)n2)cc1 the results were KCNQ2 enhance 1.2 and KCNQ2 block inactive.
`Cc1ccc(C2(O)CN(c3ccccc3)C3=[N+]2CCS3)cc1` (stereo not drawn) gave KCNQ2 block inactive.
`O=c1[nH]cnc2scc(-c3ccc(-c4ccccc4)cc3)c12` gave KCNQ2 block inactive.
Screening CCn1cc(C(=O)N(C)c2ccccc2F)c2cc(OC)c(OC)cc2c1=O returned KCNQ2 enhance 1.8 and KCNQ2 block inactive.
COc1cccc(C(=O)Nn2c(-c3cccs3)nc3ccccc3c2=O)c1OC was read as KCNQ2 enhance -6.4 and KCNQ2 block -6.4*.
For CCC(=O)c1cn(/C(=C\C(=O)OC(C)(C)C)CCC(OC)OC)cc1CC the results were KCNQ2 block inactive.
For Cc1cc(C(=O)OC(C(=O)Nc2ccc(C)c(Cl)c2)c2ccccc2)c(C)o1 (stereo not drawn) the results were KCNQ2 enhance -5.8 and KCNQ2 block -5.8*.
N#CC1=C(SCC(=O)c2ccccc2)NC2=C(C(=O)CCC2)C1c1ccco1 (stereo not drawn) was read as KCNQ2 enhance 1.6 and KCNQ2 block inactive.
For COc1ccc(/C=C2\Sc3ccc(C(=O)NCCCN4CCCC4)cc3N(C)C2=O)cc1OC the results were KCNQ2 enhance 0.77 and KCNQ2 block inactive.
